SMILES strings stand for the structures. This is part of a sample that, as a whole, favours compounds with a hit. Of some 83,000 tested, about 20% had one in any assay.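 Values shown are percent growth following 48 h exposure of cells in 96-well plates to a single concentration of compound; below 10 was considered active.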 Values without a mark were called inactive. The source made the active and inactive calls.

Test systems include NCI-H23 lung; NCI-H226 lung; NCI-H322M lung; HOP-62 NSCLC; HOP-92 NSCLC; NCI-H522 lung; 786-0 renal; COLO 205 colon; DU-145 prostate; K-562 leukemia; MALME-3M melanoma; MDA-MB-231 breast; RXF 393 renal; SF-268 CNS; SF-295 CNS; SF-539 CNS; UACC-257 melanoma; M14 melanoma; A549/ATCC NSCLC; NCI-H460 lung.
Test in all cases: NCI-60 one-dose screen, 48 h (100 = growth as untreated, 0 = no growth, -100 = all killed)
Holding throughout (details): 10 µM unless noted

`Cc1cc(C(=O)O)c(C)n1-c1cccc(C(=O)O)c1`: the growth in the assay on NCI-H23 lung was 78.7%; in the assay with NCI-H226 lung, 100%; in the assay with NCI-H322M lung, 94%; in the assay with HOP-62 NSCLC, 96.7%; with HOP-92 NSCLC it was 90.5%; in the assay with NCI-H522 lung, 46%. In addition, the growth with 786-0 renal is 106%; in the assay with COLO 205 colon, 92.5%; in the assay on DU-145 prostate it was 16.9%; in the assay with K-562 leukemia, 63.3%; in the assay on MALME-3M melanoma, 113%; with MDA-MB-231 breast, 96.8%. Moreover, the growth in the assay on RXF 393 renal is 61.8%; in the assay with SF-268 CNS, 84.5%; with SF-295 CNS, 61.3%; with SF-539 CNS, 102%; in the assay with UACC-257 melanoma, 70.1%; in the assay with M14 melanoma, 90.9%.
For `CSc1nc2ncc([N+](=O)[O-])c(=O)n2[nH]1`, the growth was 104% in the assay with NCI-H23 lung; 97% in the assay on NCI-H226 lung; 110% in the assay with NCI-H322M lung; 98.8% in the assay with HOP-62 NSCLC; 52.4% in the assay on HOP-92 NSCLC; 93.8% in the assay with NCI-H522 lung. The growth in the assay with 786-0 renal is 108%; with COLO 205 colon, 119%; with DU-145 prostate, 110%; in the assay with K-562 leukemia it was 104%; in the assay with MALME-3M melanoma it was 101%; in the assay on MDA-MB-231 breast, 108%. Further, the growth with RXF 393 renal is 105%; in the assay with SF-268 CNS, 98.8%; with SF-295 CNS, 96.6%; with SF-539 CNS it was 100%; with UACC-257 melanoma, 105%; in the assay with M14 melanoma, 98.4%.
For `CCN(CC)c1ccc(\C=N/N=C(N)/C(N)=N\N=C/c2ccc(N(CC)CC)cc2)cc1`, the growth in the assay with NCI-H23 lung is 94.9%; in the assay on NCI-H226 lung, 103%; in the assay on NCI-H322M lung it was 105%; with HOP-62 NSCLC, 93.1%; with HOP-92 NSCLC, 116%; in the assay with NCI-H522 lung it was 92.2%. The growth in the assay with A549/ATCC NSCLC was 104%; in the assay with 786-0 renal it was 113%; in the assay with COLO 205 colon, 106%; with DU-145 prostate, 110%; in the assay with K-562 leukemia, 99.3%; with MALME-3M melanoma it was 93.9%. The growth is 112% in the assay with MDA-MB-231 breast; 109% in the assay with RXF 393 renal; 105% in the assay on SF-268 CNS; 98.9% with SF-295 CNS; 107% in the assay on SF-539 CNS; 104% in the assay with UACC-257 melanoma. Also, the growth with M14 melanoma is 110%.
For the compound `CCCCCOC(=O)c1c(C)[nH]c(/C=C2\N=C(c3ccc[nH]3)C=C2OC)c1C`, the growth was -59.1% (active) with NCI-H23 lung; -74.8% (active) in the assay with NCI-H226 lung; -17.8% (active) in the assay with HOP-62 NSCLC; 4.97% (active) with NCI-H460 lung; -20.5% (active) with HOP-92 NSCLC; -56.7% (active) in the assay with NCI-H522 lung. For the same compound, the growth in the assay on A549/ATCC NSCLC was -1.61% (active); with 786-0 renal, -16.9% (active); with COLO 205 colon it was -88.2% (active); in the assay with DU-145 prostate, 27.4%; in the assay on K-562 leukemia, -6.07% (active); in the assay on MALME-3M melanoma it was -61.3% (active). Further, the growth with MDA-MB-231 breast was -48.5% (active); in the assay with RXF 393 renal, -47.3% (active); with SF-268 CNS, 14.9%; in the assay with SF-295 CNS it was -37.2% (active); with SF-539 CNS, -41.6% (active); in the assay on UACC-257 melanoma, -20.1% (active). In addition, in the assay on M14 melanoma, the growth is -70.4% (active).
For the compound `N#Cc1ccc(O)c(C2=NCC(c3ccccc3)O2)c1` (configuration not stated), the growth was 44.6% in the assay on NCI-H23 lung; 68% with NCI-H226 lung; 29.7% with HOP-62 NSCLC; 19.9% in the assay on NCI-H460 lung; 60.6% in the assay on HOP-92 NSCLC; -12.8% (active) in the assay with NCI-H522 lung. For the same compound, the growth in the assay on A549/ATCC NSCLC was 32%; in the assay with 786-0 renal, 33.2%; in the assay with COLO 205 colon, 36%; in the assay with DU-145 prostate it was 53.7%; in the assay on K-562 leukemia, 23.4%; in the assay on MALME-3M melanoma, 56.6%. For the same compound, the growth is 46.4% with MDA-MB-231 breast; 73.1% with RXF 393 renal; 47.2% in the assay with SF-268 CNS; 36.4% in the assay with SF-295 CNS; 61.2% with SF-539 CNS; 35.4% in the assay on UACC-257 melanoma. The growth with M14 melanoma was 41.8%.
In the case of `CCCc1c(OC(=O)c2ccccc2)nc2[nH]c(=O)sc2c1C`, the growth in the assay with NCI-H23 lung was 99%; in the assay with NCI-H226 lung, 89.9%; with HOP-62 NSCLC, 95.6%; in the assay with NCI-H460 lung, 103%; in the assay with HOP-92 NSCLC, 93.3%; in the assay on NCI-H522 lung it was 87.4%. The growth with A549/ATCC NSCLC is 99.6%; with 786-0 renal, 106%; with COLO 205 colon, 101%; with DU-145 prostate, 106%; in the assay with K-562 leukemia it was 112%; with MALME-3M melanoma it was 95.1%. Moreover, the growth in the assay on MDA-MB-231 breast is 104%; in the assay with RXF 393 renal it was 101%; in the assay with SF-268 CNS it was 97.1%; in the assay with SF-295 CNS, 102%; in the assay with SF-539 CNS, 99%; in the assay on UACC-257 melanoma, 98.5%. Besides, the growth in the assay on M14 melanoma was 99.4%.

The values are drawn from PubChem BioAssay (NCI).
